# Active and inactive are the calls of the source.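 How the source made its calls, unless noted: active means z-score of at least 1.8 in each of two replicates, scored against plate mean and spread of sample wells; inactive means the rest.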
# Key:
# [1] = MELAS cybrid and Rieske KO viability enhancers – cell-based, MELAS cybrids, Rieske KO mouse fibroblasts, CellTiter-Glo, primary screen (AID 1508586;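 active means mean z-score across replicates of 1.96 or higher in either the MELAS or the Rieske mutant cell line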;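 further: test concentration not given here; z relative to plate mean and SD of compound and empty wells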); conditions: low glucose
# [2] = galactose survival enhancers in mitochondrial complex I cybrids – cell-based, galactose medium, ATP luminescence, primary screen (AID 1645843); conditions: complex I mutant cybrid cells, 72 h, stronger effect = higher value;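 further: positive z means more ATP and so rescue of galactose-driven cybrid death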
# [3] = MELAS cybrid survival, CellTiter-Glo 48 h, stronger effect = higher value
# [4] = Rieske KO mouse fibroblast survival, CellTiter-Glo 72 h
Structure (SMILES),"z-score [1, 3]","z-score [1, 4]",z-score [2]
CC(C)Cn1nc(C(=O)NCc2cccnc2)c2c1CCN(C(=O)c1scc3c1OCCO3)C2,-0.675,5.2,-1.46 (inactive)
CC(C)CNC(=O)[C@H]1CNC[C@@H](CN2CCOCC2)C1,0.0168 (inactive),0.121,-0.045 (inactive)
Cn1nc(C(=O)NCc2cccnc2)c2c1CCN(Cc1ccc3c(c1)Cc1ccccc1-3)C2,-0.134 (inactive),-0.0827,0.125 (inactive)
COc1ccc(-c2[nH]ncc2CN2CCC3(CC2)C(=O)N(C(C)C)C(=O)N3CCC(C)C)cc1,0.0083 (inactive),-0.0351,0.975 (inactive)
COCCN1C(=O)N(C2Cc3ccccc3C2)C(=O)C12CCN(Cc1cnn(C)c1C)CC2,-0.225 (inactive),-0.00202,1.21 (inactive)
Cc1ccc(N2CCN(C3CCc4c(c(C(=O)N5CCSCC5)nn4C)C3)CC2)c(C)c1 (stereo unspecified),-0.0351 (inactive),-0.612,0.195 (inactive)
Cc1ncc(CNc2cc(C(=O)Nc3cccc(N(C)C)c3)cc(S(=O)(=O)N3CCCC3)c2)[nH]1,-0.563 (inactive),-0.237,0.295 (inactive)
Cn1cc(CN2CC(OCc3cccnc3)CN(Cc3cn[nH]c3-c3ccccc3)CC2=O)cn1 (stereo unspecified),-0.178 (inactive),-0.506,0.715 (inactive)
O=C(C1COc2ccccc2C1)N1CC(=O)N(C2CCCCC2)CC(OCc2ccccn2)C1 (stereo unspecified),0.04 (inactive),-1.17,2.08 (inactive)
O=C1N[C@@H](Cc2ccccc2)C(=O)N2CCN(C(=O)c3cccs3)C[C@H]12,-0.168 (inactive),-0.046,-1.15 (inactive)
COCc1ccc(CN2CCC3(CC2)C(=O)N(C2Cc4ccccc4C2)C(=O)N3CC(C)C)o1,-0.309 (inactive),-0.702,1.99 (active)
CC(C)CNc1cc(C(=O)NC2Cc3ccccc3C2)cc(S(=O)(=O)NC(C)C)c1,0.0668 (inactive),-0.0556,-1.6 (inactive)
Cc1c(CN2CCc3c(c(C(=O)NC4CCCC4)nn3CC(C)C)C2)c(=O)n(-c2ccccc2)n1C,-0.389 (inactive),-0.276,0.17 (inactive)
Cc1ccc2c(-c3cc4c(n(CC5CC5)c3=O)CCN(C(=O)c3ccc5c(c3)OCO5)C4)cccc2n1,2.47 (active),3.71,-0.54 (inactive)
COC(=O)c1c(NC(=O)c2ccco2)c2cc(NC3CCOCC3)cnc2n1C,-0.622 (inactive),-0.251,0.7 (inactive)
CCOC(=O)N1CCC(NC2CCc3c(c(C(=O)N(C)C)nn3Cc3ccccc3)C2)CC1 (stereo unspecified),-0.0814 (inactive),0.468,-0.835 (inactive)

Structure (SMILES),"z-score [1, 3]","z-score [1, 4]",z-score [2]
COC(=O)c1c(NC(=O)C2CCC2)c2cc(NC3CCSCC3)cnc2n1CCc1ccccn1,-0.0865 (inactive),-0.308,1.1 (inactive)
CCOC(=O)c1nn(CCc2ccccc2)c2c1CN(C(=O)CCc1nc3ccccc3s1)CC2,-0.261 (inactive),0.0715,0.345 (inactive)
Cc1ccc2c(CC(=O)N3CC(=O)N(CC(C)C)CC(OCc4ccccn4)C3)cc(=O)oc2c1 (stereo unspecified),-0.0739 (inactive),0.0342,0.435 (inactive)
O=c1c(/C=C/c2ccccc2)cc2c(n1Cc1ccccn1)CCN(C1CCOCC1)C2,-0.0238 (inactive),0.293,0.925 (inactive)
COCc1ccc(C(=O)N2CCc3c(cc(-c4ccncc4)c(=O)n3CCN3CCCCC3)C2)o1,-0.345 (inactive),0.626,0.77 (inactive)
Cc1ccc(CNC(=O)c2nn(C)c3c2CC(NC2CCN(Cc4ccccc4)CC2)CC3)o1 (stereo unspecified),0.347 (inactive),0.979,-1.23 (inactive)
COc1ccc(CN2C[C@@H](COc3cccc(C(F)(F)F)c3)C[C@@H](C(=O)NCC(C)C)C2)cc1OC,-0.34 (inactive),0.0165,-1.45 (inactive)
CC(C)CCN1C(=O)N(CCN(C)C)C(=O)C12CCN(Cc1cn(C)c3ccccc13)CC2,-0.333 (inactive),-0.689,0.81 (inactive)
Cc1csc(-c2cc(C(=O)N3CCC(N(C)C)C3)cc(S(=O)(=O)N3CCOCC3)c2)c1 (stereo unspecified),-0.101 (inactive),0.349,0.805 (inactive)
CC(C)OCCNC1CCc2c(c(C(=O)N(C)Cc3ccccc3)nn2C)C1 (stereo unspecified),0.055 (inactive),-0.804,0.48 (inactive)
CCCCNC(=O)[C@@H]1C[C@H](CN2CCOCC2)CN(Cc2ccccc2)C1,-0.071 (inactive),-0.282,-0.205 (inactive)
Cc1csc(SCC(=O)N2CCc3c(cc(-c4csc5ccccc45)c(=O)n3C)C2)n1,-0.151 (inactive),0.398,1.5 (inactive)
CN1C(=O)N(Cc2ccccc2)C2(CCN(Cc3nc4ccccc4n3C)CC2)C1=O,0.0463 (inactive),-0.298,-0.11 (inactive)
Cc1ccc(C(C)CCN2CCC3(CC2)C(=O)N(C(C)C)C(=O)N3CCC(C)C)o1 (stereo unspecified),-0.199 (inactive),-0.496,0.91 (inactive)
CN(C)c1ccc(/C=C/CN2CC(=O)N(CCCN3CCCC3=O)CC(O)C2)cc1 (stereo unspecified),-0.11 (inactive),-0.286,0.35 (inactive)
Cc1nn(C)cc1CNc1cc(C(=O)NCc2cn3ccccc3n2)cc(S(=O)(=O)NC(C)C)c1,-0.236 (inactive),-0.702,-0.11 (inactive)

# Source: PubChem BioAssay
